A selection: hits, their analogues and other compounds. The true share with any hit is near 19%.
HT1080 IDH1KD tx: toxicity to HT-1080 IDH1 knockdown cells (counter line); HT-1080 IDH1 knockdown viability, ATP luminescence, 48 h; Potency, µM (doses to about 46.1 µM), most hits filed as cytotoxic; 360,000 tested, 2% active
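Cytotoxicity counter-line: IDH1KD HT-1080, 48 h, CellTiter-Glo. Curves classed by r2, magnitude and activity.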
IL-1B inflam inh: inflammasome signaling inhibition, IL-1 beta readout | THP-1 LPS/ATP IL-1B secretion, AlphaLISA, 16 h; active compounds read low | 360,000 tested, 4.7% active | activity change, % at 57.5 µM | AID 743279; in the data active means activity change below about -50%; inconclusive means mostly about -30% to -49%
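Secreted IL-1B measured by AlphaLISA bead assay after 16 h compound exposure of THP-1 cells; compounds (final up to 57.5 uM) added 1 h before LPS (250 ng/mL) and ATP (1.25 mM) stimulation; lower signal means less secretion.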
HT1080-NT tox: kills 2HG-producing HT-1080-NT fibrosarcoma cells. HT-1080-NT fibrosarcoma viability, CellTiter-Glo ATP luminescence, 48 h. Potency, µM (doses to about 46.1 µM), most hits filed as cytotoxic. 360,000 tested, 1.6% active;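 further: NT is the 2HG producing partner of a matched IDH1 knockdown line; nearly all actives have a fitted effect of over 55% in size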
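Viability of the 2HG-overproducing fibrosarcoma line after 48 hours of compound exposure at 37 degrees C was determined by luminescence with CellTiter-Glo, and concentration-effect curves were then fitted and categorized.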
TDP1 cell noCPT: qHTS for Inhibitors of human tyrosyl-DNA phosphodiesterase 1 (TDP1): qHTS in cells in absence of CPT | DT40 Tdp1-/- hTDP1 cells, no CPT, ATP luminescence, 48 h | Potency, µM (top dose mostly 46.2 µM), hits mostly inhibitors | 420,000 tested, 15% active | AID 686978, 2013; further: nearly all actives have a fitted effect of over 55% in size
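No-CPT arm: Tdp1-/-;hTDP1 DT40 cells (400/well) plus compounds, incubated ≥48 hr at 37 °C. Readout CellTiter-Glo luminescence.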
TDP1 cell CPT: DT40-hTDP1 cell growth loss with CPT | AID 686979 | 420,000 tested, 12% active | chicken DT40 Tdp1-/-;hTDP1 cells + 20 nM CPT, ATP luminescence, 48 h | Potency, µM (doses to about 46.2 µM), most hits filed as inhibitors; further: nearly all actives have a fitted effect of over 55% in size
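Chicken DT40 Tdp1-/- cells stably complemented with human TDP1 were seeded at 400 cells/well in medium containing 20 nM camptothecin, exposed to pin-transferred compounds, and grown at 37 °C for at least 48 hr. Viability was read as ATP luminescence.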
A number is an active result; 0 = inactive; ? = inconclusive; - = no result shown; ! = a repeat was not active; [ ] = another dose, or the depositor's remark. Unless noted, the call rests on the fitted dose curve; in most records, active means well fitted curve in the direction sought with a large enough effect; inconclusive means small, poorly fitted or top-dose-only effect, or another doubt; inactive means no such curve, though single readings can be large; an effect the other way counts as inactive or inconclusive.

SMILES | HT1080 IDH1KD tx | IL-1B inflam inh | HT1080-NT tox | TDP1 cell noCPT | TDP1 cell CPT
CCOP(=O)(OCC)c1nc(-c2cccc([N+](=O)[O-])c2)oc1N1CCCCC1 | 0 | 0 | 0 | 21µM | ?
CCN(CC)CCSc1nc2ccccc2c(=S)n1-c1ccccc1 | ? | -56.0 | ? | 23.1µM | ?
CN(Cc1ccccc1)C(=S)NC(=O)c1ccc(-c2ccccc2)cc1 | ? | 0 | 0 | 4.61µM | 4.61µM
Cc1ccc(-c2nc3ccccn3c2Nc2ccccc2)o1 | 0 | 0 | 0 | ? | 0
CCc1ccccc1NC(=O)COc1ccc(N2CC(C(N)=O)CC2=O)cc1 (stereo not drawn) | 0 | 0 | 0 | 0 | 0
Cc1cccc2cc(CN(Cc3cccs3)C(=S)NCC3CCCO3)c(=O)[nH]c12 (stereo not drawn) | 0 | 0 | 0 | ? | ?
COc1ccc(NC(=S)NC(NC(=O)c2ccc(Cl)cc2Cl)C(Cl)(Cl)Cl)c([N+](=O)[O-])c1 (stereo not drawn) | 0[9.24 µM] | -95 | ? | ? | ?
Cc1ccccc1-c1nc2c(=O)n(C)c(=O)nc-2n(C)n1 | - | - | - | 0.631µM | 0.708µM
O=C1N[C@@H](Cc2ccccc2)COC(=O)[C@H](Cc2ccc(F)cc2)C/C=C\C[C@H]1CC(=O)N(CCO)Cc1ccccc1 | ? | 0 | 0 | 8.2µM | 21µM
COc1ccccc1CNC(=O)C1CCCC1 | 0 | 0 | 0 | 0 | 0
COc1ccc(S(=O)(=O)NCc2ccccn2)cc1NC(=O)c1ccccc1F | 5.8µM | 0 | 4.6µM | 2.6µM | 2.3µM
CC(C)(C)c1ccc(OCCON2C(=O)CCC2=O)c(Cl)c1 | 0 | 0 | 0 | 0 | 0
CC(C)CC(=O)NC(NC(=S)Nc1ccccc1)C(Cl)(Cl)Cl (stereo not drawn) | ? | -77.1 | 0 | ? | ?
O=C(C1=NN[C@@H]2C(=O)N(Cc3ccccc3)C(=O)[C@H]12)c1ccc([N+](=O)[O-])cc1 | 0 | 0 | 0 | 0 | 0
C#CCNC(=O)C[C@@H]1C[C@@]2(C(=O)OC)CCCCC=C2N(Cc2ccco2)C1=O | 0 | 0 | 0 | 0 | 0
Cc1ccccc1OCc1n(CC(=O)OC2CC(C)CCC2C(C)C)c2ccccc2[n+]1C (stereo not drawn) | 7.3µM | -97! | 16µM | 2.6µM | 10µM
Cc1cc(Cl)cc(C)c1OCCCCn1ccnc1 | ? | 0 | 0 | ? | ?
CC(C)(C)C1C/C(=C/c2ccccn2)C(=O)/C(=C/c2ccccn2)C1 (stereo not drawn) | 0.65µM | -93 | 0.73µM | 0.52µM | 0.92µM
CC1(C2CC2)NC(=O)N(CC(=O)Nc2ccc(OC(F)F)cc2)C1=O (stereo not drawn) | 0 | 0 | 0 | 0 | 0
O=c1[nH]c(CN2CCc3ccccc3C2)nc2ccccc12 | 0 | 0 | 0 | 0 | ?
COc1c(OC(C)=O)ccc(/C=C/c2ccc3cccc(OC)c3n2)c1[N+](=O)[O-] | ? | -84.5 | ? | 18.4µM | 25.9µM
Cc1ccc(-n2nc3c(N4CCCC(C(=O)NCCc5ccccc5)C4)nnc(C)c3c2C)cc1 (stereo not drawn) | - | - | - | 16µM | 16µM
O=C(Cn1cc(SCc2ccc(Br)cc2)c2ccccc21)N1CCCCC1 | - | - | - | 16µM | ?
S=C(NCc1ccccc1)Nc1ccncc1 | 0 | 0 | 0 | ? | 10.3µM
Cc1ccc(-c2nn(-c3ccccc3)cc2/C=N/O)cc1 | ? | -81 | ? | 0 | 0
SMILES | HT1080 IDH1KD tx | IL-1B inflam inh | HT1080-NT tox | TDP1 cell noCPT | TDP1 cell CPT
CCOC(=O)c1c(S(=O)(=O)N2CCCC(C(=O)N3CCN(c4ccccc4)CC3)C2)c(C)n(C)c1C (stereo not drawn) | - | - | - | ? | 14.6µM
Clc1cccc(-n2ncc3c(N4CCN(Cc5ccccc5)CC4)ncnc32)c1 | - | - | - | ? | 23µM
CCOc1ccc(-c2cn3c(n2)sc2cc(C(=O)NCCc4ccc(OC)cc4OC)ccc23)cc1 | - | - | - | ? | 0
CCc1ccc(C(=O)NNC(=O)CN2C(=O)NC3(CCCC3)C2=O)cc1 | 0 | 0 | 0 | 0 | 0
CC1CCCC(C)N1C(=O)c1cc(-c2ccc(Cl)c(Cl)c2)on1 (stereo not drawn) | ? | 0 | 0 | ? | 18µM
COc1cccc(/C=C2\Sc3ccc(C(=O)NCc4cccnc4)cc3N(C)C2=O)c1 | 0 | -82 | 0 | ? | ?
CCOc1ccc2[nH]c(=O)c(C(c3nnnn3CC3CCCO3)N3CCc4ccccc4C3)cc2c1 (stereo not drawn) | 0 | 0 | 0 | 23µM | 16µM
CCOC(=O)c1ccc(NC(=O)CSc2nc3cccnc3n2C)cc1 | ? | 0 | 0 | 20.6µM | ?
O=C(CSc1nc2ccccc2c(=O)n1Cc1ccco1)NCc1ccccc1 | 0[9.24 µM] | 0 | 0 | 0 | 0
CCN1CCN(S(=O)(=O)c2ccc(Cl)c(C(=O)Nc3nnc(C)s3)c2)CC1 | 0 | 0 | 0 | 0 | 0
CCOc1ccc(S(=O)(=O)N2CCC(C(=O)NCc3ccncc3)CC2)cc1 | 0 | 0 | 0 | 0 | 0
N/C(=N\OC(=O)c1cc([N+](=O)[O-])ccc1Cl)c1ccccn1 | ? | -96 | ? | 18µM | ?
Cc1cccc(NC(=S)NNC(=O)c2ccccc2Br)c1 | 0 | 0 | 0 | ? | ?
OC(Cc1ccc2ccccc2n1)c1ccccc1 (stereo not drawn) | - | - | - | ? | 0
COc1cccc(NC(=S)N2CCC(C(=O)c3ccc(F)cc3)CC2)c1 | 0 | ? | 0 | ? | ?
Cc1ccc(N=Nc2c(N)[nH]n3c(=O)cc(-c4ccccc4)nc23)cc1 | 0 | 0 | 0 | 14.6µM | ?
COc1cc(C(CC(=O)Nc2cc(C)ccn2)N2Cc3ccccc3C2=O)cc(OC)c1OC (stereo not drawn) | 0 | 0 | 0 | ? | 0
O=C(COc1ccc(Br)cc1Cl)NNC(=O)c1ccccc1 | 0 | 0 | 0 | ? | 0
CCOC(=O)NC(Nc1ccc(S(N)(=O)=O)cc1)(C(=O)OCC)C(F)(F)F (stereo not drawn) | 0 | 0 | 0 | 0 | 0
Cc1ccc(S(=O)(=O)NCC(=O)OCc2csc(-c3ccccc3)n2)cc1 | 0 | 0 | 0 | ? | ?
Cc1nn2c(=O)cc(COC(=O)c3ccc(NC(=O)C4CCCCC4)cc3)nc2s1 | - | - | - | 9.2µM | ?
O=[N+]([O-])c1ccc(O)c(C2CCCCC2)c1 | 16µM | ? | 15µM | ? | ?
CN(C)c1ccc(/C=C/c2ccnc3c(Cl)ccc(Cl)c23)cc1 | - | - | - | 10µM | 11µM
COC(=O)/C=C1\OC(C2CC2)c2ccccc21 (stereo not drawn) | 0 | 0 | 0 | 16.4µM | 8.2µM
CCCCN(CCCN)c1ccc(Br)cn1 | 0 | - | 0 | ? | ?
C[C@@H]1COc2cccc(N3CCC[C@@H]3CO)c2S(=O)(=O)N1 | 0 | 0 | 0 | 0 | 0
C/C(=N\N=C\c1ccccc1)c1nnn(-c2nonc2N)c1C | 0 | 0 | 0 | 0 | 0
O=c1c(C=NCCCO)c(-c2ccccc2)[nH]n1-c1nc2ccccc2s1 | 0 | 0 | 0 | ? | 13µM
O=C(CNC1CCCCC1)Nc1cccc(C(F)(F)F)c1 | 0 | -77.3 | ? | 0 | 0
COc1ccc(C2C(C#N)=C(N)N(c3sc4c(c3C#N)CCCC4)C3=C2C(=O)CC(C)(C)C3)cc1OC (stereo not drawn) | 0 | 0 | 0 | ? | 18.4µM
